In PubChem BioAssay (NCATS) one finds Potency, activity change, negative = inhibition and activity, negative = inhibition data, which are given here for 15 compounds.

For experiment [1], the target named is Lysosomal acid glucosylceramidase (Homo sapiens) (UniProt P04062). As to the kind of experiment: Glucocerebrosidase-p2 (AID 348; in the data active means potency below about 10 µM; further: potency means the concentration at half of the fitted maximal effect). Conditions: purified GBA, blue fluorogenic substrate, 40 min. The procedure, abridged: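 Normal human glucocerebrosidase (0.2 nM) with blue fluorogenic substrate (80 uM final) in citrate/phosphate pH 5.9 with 10mM sodium taurocholate, 0.01% tween-20; 40 min RT, NaOH/glycine stop; fluorescence Ex 365/Em 440; AC50 from a titration from 0.6 nM upwards.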
Lysosomal acid glucosylceramidase (Homo sapiens), sequence (P04062 whole entry, looked up): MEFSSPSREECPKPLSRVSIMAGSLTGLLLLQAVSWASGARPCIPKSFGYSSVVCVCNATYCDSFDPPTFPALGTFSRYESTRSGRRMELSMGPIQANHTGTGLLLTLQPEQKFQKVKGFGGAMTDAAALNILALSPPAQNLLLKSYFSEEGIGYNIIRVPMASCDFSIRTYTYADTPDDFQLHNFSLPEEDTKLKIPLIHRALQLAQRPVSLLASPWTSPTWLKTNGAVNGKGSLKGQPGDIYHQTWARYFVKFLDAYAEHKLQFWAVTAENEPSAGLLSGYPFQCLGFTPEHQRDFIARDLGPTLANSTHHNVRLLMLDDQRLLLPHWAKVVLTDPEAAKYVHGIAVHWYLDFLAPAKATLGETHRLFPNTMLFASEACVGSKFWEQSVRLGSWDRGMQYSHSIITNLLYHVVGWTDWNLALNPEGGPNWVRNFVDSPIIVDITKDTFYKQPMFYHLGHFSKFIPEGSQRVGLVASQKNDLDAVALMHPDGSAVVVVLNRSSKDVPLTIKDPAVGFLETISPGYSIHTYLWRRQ

Experiment [2] in a line: AP1 Signaling Pathway (AID 357).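 Further: ME-180 reporter cells stimulated with EGF at its EC50 level; on the % scale 0 is the no-effect control and ±100 the full control effect.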 Conditions: ME-180 AP-1-bla reporter, EGF-induced, beta-lactamase ratio, 5 h; at 7.69 µM (top of the series) unless noted. A digest of the protocol: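 First, ME-180 AP-1-bla cells were cultured overnight at 37 °C in low-serum Opti-MEM. Next, titrated compounds with EC50 EGF were incubated 5 hours. Finally, CCF4 was added for 2.5 hours and the 460/530 nm ratio recorded.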

Experiment [3] deals with Cytochrome P450 1A2 (Homo sapiens) (UniProt P05177). The experiment can be described thus: p450-cyp1a2 (AID 410; calls by dose curve; further: potency means the concentration at half of the fitted maximal effect;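 on activity change, negative = inhibition: -100% = full effect of reference inhibitor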). Conditions: recombinant CYP1A2, luciferin-ME demethylation, luminescence; series mostly up to 11.4 µM. The procedure, abridged:
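O-Demethylation of luciferin 6' methyl ether by human CYP1A2 is monitored as luciferase luminescence. Substrate sits at Km (100uM); enzyme is 20nM. Values are scaled to 57 uM furafylline as maximal inhibition.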

The nature of experiment [4]: NFAT Signaling Pathway (AID 444).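 Further: carbachol stimulus at about its EC50 of 1 µM final; on the % scale 0 is the no-effect control and ±100 the full control effect.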 Conditions: Jurkat NFAT-bla M1, carbachol, beta-lactamase ratio, 5 h; at 7.69 µM (top of the series) unless noted. The procedure, abridged: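 Jurkat cells carrying an NFAT-driven β-lactamase reporter and co-transfected muscarinic M1 receptor were treated with compound plus carbachol (1 uM final, an EC50 level) for 5 h at 37 °C. CCF4 loading followed for 1 h at RT; 460/530 nm ratio gave %activity.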

The nature of experiment [5]: Stat Signaling Pathway (AID 446).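 Further: ME-180 cervical cancer cells given 40 pM IL-6 alongside compound; SIE-controlled beta-lactamase reporter measured as 460/530 nm FRET emission ratio; on the % scale 0 is the no-effect control and ±100 the full control effect.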 Conditions: ME-180 (cervical carcinoma) SIE beta-lactamase reporter, IL-6 stimulated, 5 h; at 7.69 µM (top of the series) unless noted. The procedure, abridged: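 Normalization used AC90 stimulation (300 pM IL-6) and AC90 inhibition (125 nM pan-JAK inhibitor at 40 pM IL-6). The underlying signal is SIE-driven beta-lactamase in ME-180 cells after 5 h IL-6 exposure with compound.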

Experiment [6] has as its target Glucocorticoid receptor (Homo sapiens) (UniProt P04150). As to the kind of experiment: GR-GFP Redistribution (AID 450;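 active means compounds whose dose series gives a full or clear partial fitted curve of increased nuclear translocation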; further: potency means the concentration at half of the fitted maximal effect). Conditions: U2OS GR-GFP nuclear translocation, laser cytometry, 2 h.
The target is the same in experiment [7]. The experiment can be described thus: GR-EFC Redistribution (AID 451; calls by dose curve; further: potency means the concentration at half of the fitted maximal effect). Conditions: CHO-K1 GR-EFC translocation, beta-gal luminescence, 2 h. The procedure, abridged:
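CHO-K1 cells stably expressing nuclear-localized β-gal enzyme acceptor and GR fused C-terminally to the enzyme donor fragment; ligand-driven nuclear translocation restores β-gal by complementation. Compounds titrated up to 46 uM final, 2 h at 37 °C; luminescence read.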

In experiment [8] the target is 3',5'-cyclic-AMP phosphodiesterase 4B (Homo sapiens) (UniProt Q07343). As to the kind of experiment: qHTS Assay for Inhibitors of PDE-IV (AID 607; active means well fitted activation curve with a large enough effect in the main read-out, with a control signal flat, not every such curve was filed as active; further: % of control where 0% means no effect). Conditions: HEK293 ACTOne CNG channel cells, membrane potential fluorescence; series mostly up to 22.9 µM. The procedure, abridged:
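HEK293 ACTOne cells with CNG channel (1000/well), endogenous PDE4; membrane potential dye, compounds up to 22.9 uM final. Fluorescence Ex 535/Em 590; RO 20-1724 (100 uM final) as reference.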

Experiment [9] has as its target Cytochrome P450 2D6 (Homo sapiens) (UniProt P10635). The experiment can be described thus: qHTS Assay for Inhibitors and Substrates of Cytochrome P450 2D6 (AID 891; active means well fitted curve in the direction sought with a large enough effect; an effect the other way counts as inactive or inconclusive; further: potency means the concentration at half of the fitted maximal effect; nearly all actives have a fitted effect of over 60% in size). Conditions: recombinant CYP2D6, luciferin-ME EGE luminescence; series mostly up to 11.4 µM. A digest of the protocol:
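Luminescent read-out of luciferin formed by 5 nM human CYP2D6 demethylating 30 uM Luciferin-ME EGE (Km level) over 60 min at room temperature after NADPH regeneration addition. Data normalized to full inhibition by 1.43 uM quinidine.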

The target of experiment [10] is Mitogen-activated protein kinase 10 (Mus musculus) (UniProt Q61831). The experiment can be described thus: JNK3 AlphaScreen Assay (AID 530).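 Further: kinase came from lysate of stimulated human HepG2 cells; on the % scale 0 is the no-effect control and ±100 the full control effect.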 Conditions: JNK3 lysate, c-Jun phosphorylation; series mostly up to 11.4 µM. The procedure, abridged: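 Phosphorylation of biotinylated GST-cJun(1-79) at Ser73 is measured by AlphaScreen proximity luminescence. Enzyme is JNK3 in HepG2 lysates activated with interleukin-1beta and tumor necrosis factor alpha; ATP is 10 uM final.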

In experiment [11] the target is Cytochrome P450 3A4 (Homo sapiens) (UniProt P08684). The experiment can be described thus: qHTS Assay for Activators of Cytochrome P450 3A4 (AID 885; active means well fitted curve in the direction sought with a large enough effect; an effect the other way counts as inactive or inconclusive; further: nearly all actives have a fitted effect of over 65% in size). Conditions: recombinant CYP3A4, Luciferin-PPXE luminescence, 60 min; series mostly up to 11.4 µM. The procedure, abridged: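 Human CYP3A4 dealkylates Luciferin-PPXE to luciferin, which luciferase detection converts to light. Substrate was at its KM (25uM), buffer 200mM KPO4, reaction 60 min at RT.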
Cytochrome P450 3A4 (Homo sapiens), sequence (P08684 whole entry, looked up): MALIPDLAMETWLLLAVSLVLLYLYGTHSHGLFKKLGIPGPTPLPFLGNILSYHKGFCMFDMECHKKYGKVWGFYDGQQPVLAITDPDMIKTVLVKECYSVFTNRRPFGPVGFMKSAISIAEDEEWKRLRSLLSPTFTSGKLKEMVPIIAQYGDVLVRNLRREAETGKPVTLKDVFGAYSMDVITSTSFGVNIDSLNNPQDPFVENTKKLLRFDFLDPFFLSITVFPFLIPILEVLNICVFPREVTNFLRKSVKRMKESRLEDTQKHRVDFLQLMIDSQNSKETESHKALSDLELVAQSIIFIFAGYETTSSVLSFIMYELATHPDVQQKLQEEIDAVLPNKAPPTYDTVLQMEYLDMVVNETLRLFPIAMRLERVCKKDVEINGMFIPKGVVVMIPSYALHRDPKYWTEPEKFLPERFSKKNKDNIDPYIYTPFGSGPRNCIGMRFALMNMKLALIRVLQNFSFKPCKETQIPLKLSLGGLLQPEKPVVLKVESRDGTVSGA

In experiment [12] the target is Cytochrome P450 2C19 (Homo sapiens) (UniProt P33261). The experiment can be described thus: qHTS Assay for Inhibitors and Substrates of Cytochrome P450 2C19 (AID 899; active means well fitted curve in the direction sought with a large enough effect; an effect the other way counts as inactive or inconclusive; further: potency means the concentration at half of the fitted maximal effect; nearly all actives have a fitted effect of over 60% in size). Conditions: recombinant CYP2C19, luciferin-H EGE luminescence; series mostly up to 11.4 µM. A digest of the protocol:
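In 50mM KPO4, the reaction held 5nM enzyme and KM-level (10uM) Luciferin-H EGE; it ran 60 min at 37C after NADPH regeneration and a 10 min compound preincubation. Luminescence values were scaled to 57uM ketoconazole as complete inhibition.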
In general terms: Quantitative high-throughput screening tests each substance at several concentrations.

Experiment [13] deals with Cytochrome P450 2C9 (Homo sapiens) (UniProt P11712). The experiment can be described thus: qHTS Assay for Inhibitors and Substrates of Cytochrome P450 2C9 (AID 883; active means well fitted curve in the direction sought with a large enough effect; an effect the other way counts as inactive or inconclusive; further: nearly all actives have a fitted effect of over 60% in size; further: potency means the concentration at half of the fitted maximal effect). Conditions: recombinant CYP2C9, luciferin-H luminescence, 60 min; series mostly up to 11.4 µM. The procedure, abridged:
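CYP2C9 deoxyluciferin hydroxylation, 37C, 60 min with NADPH regeneration; 10nM enzyme, 100uM Luciferin-H (KM). Glo detection reagent stopped reaction; luminescence normalized to sulphaphenazole (57uM) full inhibition.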

Values without a mark were called inactive. Results filed as inconclusive are left out. Calls of active or inactive are those of the source. Unless noted, the call rests on the fitted dose curve; in most records, active means well fitted curve in either direction with a large enough effect (not every such curve was filed as active); inconclusive means small, poorly fitted or top-dose-only effect, or another doubt; inactive means flat fitted curve, though single readings scatter.

Glucocorticoid receptor (Homo sapiens), sequence (P04150 whole entry, looked up): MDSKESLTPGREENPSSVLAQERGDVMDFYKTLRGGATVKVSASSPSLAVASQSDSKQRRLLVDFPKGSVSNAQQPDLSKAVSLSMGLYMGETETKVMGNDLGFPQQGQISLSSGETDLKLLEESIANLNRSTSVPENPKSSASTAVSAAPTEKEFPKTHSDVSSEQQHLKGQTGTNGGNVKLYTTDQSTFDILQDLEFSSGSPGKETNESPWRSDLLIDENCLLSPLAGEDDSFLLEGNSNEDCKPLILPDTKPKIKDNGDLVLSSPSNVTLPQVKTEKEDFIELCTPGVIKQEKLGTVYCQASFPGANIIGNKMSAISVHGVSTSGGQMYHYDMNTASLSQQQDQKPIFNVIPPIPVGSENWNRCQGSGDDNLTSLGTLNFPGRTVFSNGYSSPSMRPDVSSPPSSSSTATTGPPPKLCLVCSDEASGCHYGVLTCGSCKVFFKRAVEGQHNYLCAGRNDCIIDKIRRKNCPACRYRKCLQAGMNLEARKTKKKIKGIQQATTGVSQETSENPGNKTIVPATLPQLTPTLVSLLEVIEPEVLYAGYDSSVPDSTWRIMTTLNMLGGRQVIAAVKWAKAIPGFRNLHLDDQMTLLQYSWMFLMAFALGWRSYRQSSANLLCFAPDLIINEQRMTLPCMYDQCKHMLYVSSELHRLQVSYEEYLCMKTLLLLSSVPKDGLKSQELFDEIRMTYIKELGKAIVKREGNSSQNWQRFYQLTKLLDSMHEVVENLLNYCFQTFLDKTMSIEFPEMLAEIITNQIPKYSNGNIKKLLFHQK
Cytochrome P450 1A2 (Homo sapiens), sequence (P05177 whole entry, looked up): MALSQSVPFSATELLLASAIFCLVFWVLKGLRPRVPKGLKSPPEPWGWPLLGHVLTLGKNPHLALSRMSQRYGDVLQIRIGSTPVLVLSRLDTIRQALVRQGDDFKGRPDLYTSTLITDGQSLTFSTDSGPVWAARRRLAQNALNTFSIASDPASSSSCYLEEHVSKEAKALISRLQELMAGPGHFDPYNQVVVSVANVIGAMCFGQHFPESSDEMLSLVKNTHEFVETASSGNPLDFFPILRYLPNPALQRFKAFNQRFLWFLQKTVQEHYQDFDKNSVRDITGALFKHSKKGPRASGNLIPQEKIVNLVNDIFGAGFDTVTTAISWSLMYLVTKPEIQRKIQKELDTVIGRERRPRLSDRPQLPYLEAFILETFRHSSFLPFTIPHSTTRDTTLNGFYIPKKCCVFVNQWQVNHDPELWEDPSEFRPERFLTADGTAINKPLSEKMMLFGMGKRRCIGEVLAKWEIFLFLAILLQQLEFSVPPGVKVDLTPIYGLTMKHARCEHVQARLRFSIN
Cytochrome P450 2D6 (Homo sapiens), sequence (P10635 whole entry, looked up): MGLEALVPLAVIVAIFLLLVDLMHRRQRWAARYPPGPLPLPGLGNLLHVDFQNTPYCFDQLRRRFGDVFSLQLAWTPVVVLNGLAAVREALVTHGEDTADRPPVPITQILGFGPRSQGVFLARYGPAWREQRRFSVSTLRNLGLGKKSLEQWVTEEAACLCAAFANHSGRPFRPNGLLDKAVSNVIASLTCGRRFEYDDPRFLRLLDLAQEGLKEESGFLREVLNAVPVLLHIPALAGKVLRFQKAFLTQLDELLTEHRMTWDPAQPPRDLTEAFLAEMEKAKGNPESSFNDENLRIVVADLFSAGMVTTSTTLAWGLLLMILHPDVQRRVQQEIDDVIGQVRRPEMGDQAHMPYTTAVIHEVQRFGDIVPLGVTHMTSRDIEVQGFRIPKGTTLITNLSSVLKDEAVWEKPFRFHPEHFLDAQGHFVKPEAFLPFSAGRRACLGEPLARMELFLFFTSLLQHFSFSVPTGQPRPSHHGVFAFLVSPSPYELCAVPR
3',5'-cyclic-AMP phosphodiesterase 4B (Homo sapiens), sequence (Q07343 whole entry, looked up): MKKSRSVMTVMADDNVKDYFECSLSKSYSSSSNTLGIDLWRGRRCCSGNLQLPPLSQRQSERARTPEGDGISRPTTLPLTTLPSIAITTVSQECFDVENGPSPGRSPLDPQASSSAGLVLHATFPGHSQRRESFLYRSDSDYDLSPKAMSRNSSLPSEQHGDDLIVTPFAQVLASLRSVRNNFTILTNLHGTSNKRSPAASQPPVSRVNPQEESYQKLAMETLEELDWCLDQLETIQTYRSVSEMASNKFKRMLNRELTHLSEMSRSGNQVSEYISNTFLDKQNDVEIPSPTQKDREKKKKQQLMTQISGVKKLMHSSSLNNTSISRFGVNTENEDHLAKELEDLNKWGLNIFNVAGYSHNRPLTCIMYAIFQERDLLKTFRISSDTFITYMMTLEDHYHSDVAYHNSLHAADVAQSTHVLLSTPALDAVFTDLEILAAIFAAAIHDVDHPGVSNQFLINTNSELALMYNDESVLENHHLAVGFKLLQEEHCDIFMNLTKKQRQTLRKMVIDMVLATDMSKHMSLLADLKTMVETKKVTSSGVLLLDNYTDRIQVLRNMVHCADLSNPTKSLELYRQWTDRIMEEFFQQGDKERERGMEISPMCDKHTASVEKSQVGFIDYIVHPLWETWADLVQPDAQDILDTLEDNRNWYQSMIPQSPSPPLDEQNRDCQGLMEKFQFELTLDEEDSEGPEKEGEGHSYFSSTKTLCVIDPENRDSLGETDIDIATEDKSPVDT
Cytochrome P450 2C9 (Homo sapiens), sequence (P11712 whole entry, looked up): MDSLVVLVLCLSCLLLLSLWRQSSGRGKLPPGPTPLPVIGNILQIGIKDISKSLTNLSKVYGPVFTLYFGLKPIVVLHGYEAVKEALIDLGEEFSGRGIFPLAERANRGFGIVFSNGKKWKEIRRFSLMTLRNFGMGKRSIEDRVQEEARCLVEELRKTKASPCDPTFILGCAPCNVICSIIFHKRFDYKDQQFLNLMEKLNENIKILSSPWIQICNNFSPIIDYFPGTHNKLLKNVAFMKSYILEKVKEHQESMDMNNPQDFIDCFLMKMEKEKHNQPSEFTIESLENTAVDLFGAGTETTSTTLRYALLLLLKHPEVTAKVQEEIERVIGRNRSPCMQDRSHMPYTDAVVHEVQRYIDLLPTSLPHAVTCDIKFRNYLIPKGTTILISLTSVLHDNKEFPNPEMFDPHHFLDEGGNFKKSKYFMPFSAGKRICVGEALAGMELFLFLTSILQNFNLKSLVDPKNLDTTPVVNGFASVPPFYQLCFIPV
Cytochrome P450 2C19 (Homo sapiens), sequence (P33261 whole entry, looked up): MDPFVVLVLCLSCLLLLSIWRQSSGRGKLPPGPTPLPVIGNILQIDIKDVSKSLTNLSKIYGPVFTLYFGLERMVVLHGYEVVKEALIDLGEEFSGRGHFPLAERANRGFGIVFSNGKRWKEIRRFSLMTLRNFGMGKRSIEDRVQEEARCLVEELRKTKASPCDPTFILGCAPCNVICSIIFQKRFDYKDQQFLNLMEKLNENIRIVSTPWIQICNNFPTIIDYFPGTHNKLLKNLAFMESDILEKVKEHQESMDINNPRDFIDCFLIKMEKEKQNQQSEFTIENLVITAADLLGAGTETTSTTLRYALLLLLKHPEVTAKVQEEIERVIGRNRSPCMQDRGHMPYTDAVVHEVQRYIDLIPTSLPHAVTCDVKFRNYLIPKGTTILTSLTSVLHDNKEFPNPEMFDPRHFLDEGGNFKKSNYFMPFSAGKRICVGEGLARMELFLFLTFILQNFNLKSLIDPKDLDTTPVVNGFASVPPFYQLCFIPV

Consider `Nc1cc2c(nc3c4ccccc4c(N)cc3[n+]2-c2cccc3ccccc23)c2ccccc12` (tested in a mixture with another compound), for which the Potency in experiment [1] was greater than 11.4 µM; in experiment [3], 1.26 µM (active); in experiment [6], greater than 46 µM; in experiment [7] it was greater than 9.22 µM; in [9], 1.58 µM (active). Besides, the activity change, negative = inhibition in experiment [2] was 11.3%; in experiment [4], 8.58%. For the same compound, the activity, negative = inhibition in experiment [5] was 6.04%. Also, in experiment [8], the Potency entry was “inactive”.

For the compound `COC(=O)N1CCC2(CCCN(Cc3cc(C(F)(F)F)cc(C(F)(F)F)c3)C2)CC1`, the Potency in experiment [1] was greater than 11.4 µM; in [7], greater than 46 µM. In addition, the values for the activity change, negative = inhibition in experiment [2] and in experiment [4] were 12% and 0.959%, respectively. Further, the Potency result in experiment [3], in experiment [10] and in [8] was “inactive” each time. In addition, in [5], the activity, negative = inhibition was -1.27%.

Turning to `C(=Nc1cnc2ccccc2c1)c1ccc2ccccc2n1`, the Potency in [1] was greater than 11.4 µM; in experiment [3], 3.98 µM (active); in [7], greater than 9.22 µM. Also, the activity change, negative = inhibition in [2] is -2.4%; in [4], 3.2%. For the same compound, the activity, negative = inhibition in [5] is -6.04%. The Potency result in [10] and in [8] was “inactive” in each case.

Regarding `Cc1c(N2CCCC2)cc2c(c1NC(=O)c1ccccc1Cl)C(C)(C)CC2(C)C`, the Potency in [1] is greater than 11.4 µM; in [7] it was greater than 9.22 µM; in experiment [12], 0.794 µM (active). Moreover, the values for the activity change, negative = inhibition in experiment [2], in [3] and in [4] were -3.93%, -13.1% [at 2.29 µM] and -10.2%, respectively. Moreover, the activity, negative = inhibition in experiment [5] was -9.5%. Also, the Potency entry in experiment [10], in experiment [8] and in experiment [11] was “inactive” each time.

`O=C(O)/C=C\C(=O)Nc1ncn[nH]1`: the Potency was greater than 11.4 µM in experiment [1] and greater than 9.22 µM in experiment [7]. Besides, the activity change, negative = inhibition was 8.44% in [2] and 2.25% in experiment [4]. Besides, the Potency entry in [3], in experiment [10] and in experiment [8] was “inactive” throughout. Also, the activity, negative = inhibition in experiment [5] is 2.6%.

Regarding `Clc1ccc(CN2CCCN(Cc3ccc(Cl)cc3)C2c2cc3ccccc3c3ccccc23)cc1`, the Potency was greater than 11.4 µM in experiment [1]; 0.794 µM (active) in [3]; greater than 46 µM in experiment [6]; 0.199 µM (active) in experiment [9]; 0.794 µM (active) in experiment [12]. The activity change, negative = inhibition in experiment [2] is 6.24%; in experiment [4] it was -10.5%. In addition, in [5], the activity, negative = inhibition was 2.22%. For the same compound, the Potency entry in [10] and in experiment [13] was “inactive” each time.

On to `Cc1ccc(C(N)=Nc2ccccc2)cc1`, for which the Potency in experiment [1] was greater than 11.4 µM; in experiment [6], greater than 46 µM; in [7], greater than 9.22 µM; in [9], 3.16 µM (active). Also, the activity change, negative = inhibition was 18.3% in experiment [2] and -2.23% in experiment [4]. In addition, the Potency result in [3] and in experiment [8] was “inactive” throughout. The activity, negative = inhibition in [5] is -4.47%.

Consider `CCN1CCCCC(=N/O)/C(=N/O)CCCC1`, for which the Potency is greater than 11.4 µM in experiment [1] and greater than 46 µM in [6]. The results for the activity change, negative = inhibition in [2] and in experiment [4] were -1.64% and -10.8%, respectively. The Potency result in [3], in [10] and in experiment [8] was “inactive” in each case. Further, the activity, negative = inhibition in experiment [5] is 2.5%.

Regarding `O=C(Nc1cccc(Cl)c1)Nn1cnnc1`, the Potency in experiment [1] was greater than 11.4 µM; in [3], 3.16 µM (active); in [6], greater than 46 µM. Also, the figures for the activity change, negative = inhibition in experiment [2] and in [4] were 0.989% and -6.38%, respectively. Besides, in experiment [5], the activity, negative = inhibition was -6.44%. The Potency entry in experiment [10], in experiment [8] and in experiment [11] was “inactive” in each case.

Regarding `O=C(CCCc1ccccn1)c1ccccc1`, the Potency in experiment [1] is greater than 11.4 µM; in [3] it was 5.01 µM (active); in experiment [6], greater than 46 µM. The activity change, negative = inhibition was 4.82% in experiment [2] and 1.79% in experiment [4]. Besides, in experiment [5], the activity, negative = inhibition was 2.46%. Also, the Potency result in experiment [10] and in experiment [8] was “inactive” throughout.

For the compound `C/C(=N/O)c1ccc2cc(Br)c3ccccc3c2c1`, the Potency in experiment [1] was greater than 11.4 µM; in experiment [6], greater than 46 µM; in [9], 0.0251 µM (active). Moreover, the activity change, negative = inhibition in experiment [2] was 15%; in experiment [3], -13.6% [at 2.29 µM]; in experiment [4] it was 1.9%. In addition, in experiment [5], the activity, negative = inhibition is -6.91%. Also, the Potency result in experiment [10] and in experiment [8] was “inactive” each time.

With `O=c1c(CCc2ccccc2)nc2cnc(Oc3cccc(Cl)c3)nc2n1C[C@H]1CCCO1`, the Potency is greater than 11.4 µM in experiment [1]; 3.98 µM (active) in experiment [3]; greater than 9.22 µM in experiment [6]; greater than 46 µM in experiment [7]; 6.31 µM (active) in experiment [13]. Moreover, the activity change, negative = inhibition was -27.5% in experiment [2] and -15.5% in experiment [4]. In addition, in experiment [5], the activity, negative = inhibition was -17.7%. Besides, the Potency entry in experiment [11] is “inactive”.

With `COc1cc(C)cc(OC)c1/C=C\C(=O)O`, the Potency in experiment [1] was greater than 11.4 µM; in experiment [7] it was greater than 9.22 µM. Moreover, the activity change, negative = inhibition in experiment [2] was 12.4%; in [4], 8.76%. Further, the Potency result in experiment [3], in experiment [10] and in [8] was “inactive” each time. In [5], the activity, negative = inhibition was 7.32%.

As to `Cn1c(=O)c2[nH]c(CCS)nc2n(C)c1=O`, the Potency was greater than 11.4 µM in experiment [1] and greater than 9.22 µM in experiment [7]. The activity change, negative = inhibition in [2] is 3.25%; in experiment [4], -18%. In addition, the Potency entry in experiment [3], in [10], in [8] and in experiment [11] was “inactive” each time. Moreover, the activity, negative = inhibition in experiment [5] was 3.06%.

With `NCC(=O)Nc1ccc(Cl)cc1C(=O)c1ccc[nH]1`, the Potency is greater than 11.4 µM in experiment [1], 3.16 µM (active) in experiment [3] and greater than 9.22 µM in experiment [7]. In addition, the activity change, negative = inhibition in experiment [2] was -2.05%; in experiment [4], -24.8%. Besides, the activity, negative = inhibition in experiment [5] was -3.02%. Also, the Potency entry in experiment [10] and in experiment [8] was “inactive” in each case.
